Values joined by “and” are separate entries in the source; they are usually repeats but may differ in a detail not shown here. Equal entries are not always repeated. For part of these data: Entries with a potency or affinity are not part of this list. Active and inactive are the calls of the source.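 How the source made its calls, unless noted: active means thallium flux through the channel raised or lowered by more than 3 SD from vehicle-only wells, actives on both sides; inactive means the rest.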
Key:
[1] = P. berghei load reduction in hepatocytes – cell-based, HepG2, luciferase luminescence, HepG2 viability, primary screen (AID 624349; in the data active means parasite load remaining mostly below about 12%, no sharp cut-off; inactive means mostly above about 10%;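 further: 100% = mean of DMSO negative control wells on the same plate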); settings: P. berghei liver stage in HepG2, luciferase luminescence, concentration not given here; parasite load remaining: stronger effect = lower value; viability: measured here: HepG2 viability without parasites
[2] = signal quenchers or enhancers, Cy5 substrate/SSB – biochemical, NIH Clinical Collection, E. coli SSB, artefact control for HCV NS3 helicase inhibitor project (AID 743268; call rule not given here); settings: Cy5-oligo bound E. coli SSB, fluorescence interference
[3] = modulation of C. elegans fzo-1 (AID 1259413; call rule not given here;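 further: fzo-1 mutant C. elegans worms in liquid wells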); settings: C. elegans fzo-1 modulator screen, mean read-out; stronger effect = higher value
[4] = galactose survival enhancers in mitochondrial complex I cybrids – cell-based, galactose medium, ATP luminescence, primary screen (AID 1645843;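 active means z-score of at least 1.8 in each of two replicates, scored against plate mean and spread of sample wells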;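 further: positive z means more ATP and so rescue of galactose-driven cybrid death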); settings: complex I mutant cybrid cells, 72 h, stronger effect = higher value
[5] = test system: F380Y/beta1; assay: BK channel mutant inhibitors and activators – cell-based, U2OS BacMam, thallium flux, beta subunits, selectivity assay, profiling panel (AID 1259406); settings: U2OS BacMam BK variants, at 30 µM;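 further: initial slope of Thallos dye fluorescence rise after thallium is added; log ratio against the mean of 0.3% DMSO vehicle wells on the same plate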
[6] = test system: F380Y/beta4; assay: as above; settings: U2OS BacMam BK variants, at 30 µM
[7] = test system: R275C; assay: as above; settings: U2OS BacMam BK variants, at 30 µM
[8] = test system: R275C/beta1; assay: as above; settings: U2OS BacMam BK variants, at 30 µM
[9] = test system: R275C/beta2Delta; assay: as above; settings: U2OS BacMam BK variants, at 30 µM
[10] = test system: R275C/beta4; assay: as above; settings: U2OS BacMam BK variants, at 30 µM
[11] = test system: R275C/Slo1WT/beta2; assay: as above; settings: U2OS BacMam BK variants, at 30 µM
[12] = blockers of polyQ-driven CASP3 activation – cell-based (AID 1583); settings: polyglutamine-induced caspase-3 activation, cell assay; stronger effect = higher value;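 tested at 10 µM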
[13] = yeast 75Q aggregation reduction – 75Q-TubU reporter (AID 1593); settings: Yeast 75Q polyglutamine aggregation reporter
[14] = restoration of touch response, mutant HTT neurons – whole organism, C. elegans mechanosensory neurons, N-terminal huntingtin (AID 1599); settings: C. elegans polyQ-huntingtin mechanosensory neurons, stronger effect = higher value
[15] = blockers of cytochrome c efflux from mitochondria – biochemical, purified mitochondria (AID 1603); settings: stronger effect = lower value;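 further: mouse liver mitochondria challenged with calcium chloride; signal normalized to the plate average as 100%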
[16] = polyglutamine aggregate formation blockers (AID 1604); settings: polyglutamine-induced protein aggregation inhibition assay; stronger effect = higher value; tested at 2.5 µM
[17] = glutamate transport activators, MN-1 cells, MN-1 cell line (AID 1612); settings: MN-1 motor neuron cells, stronger effect = higher value;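 further: tested at 1 µM final; 0% = mean of DMSO vehicle wells on each plate; positive means more glutamate uptake than control and negative means less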
[18] = 75Q-TubH aggregate inhibition, S. cerevisiae, yeast (AID 1616); settings: S. cerevisiae 75Q-TubH polyglutamine aggregation suppression; stronger effect = higher value
[19] = compounds altering viability of human ES cells (AID 493140; call rule not given here;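 further: cells exposed to compounds for four days before counting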); settings: human embryonic stem cell survival screen; stronger effect = higher value

SMILES | parasite load remaining [1] | viability [1] | fluorescence ratio [2] | mean signal [3] | z-score [4] | log fold change Tl+ flux [5] | log fold change Tl+ flux [6] | log fold change Tl+ flux [7] | log fold change Tl+ flux [8] | log fold change Tl+ flux [9] | log fold change Tl+ flux [10] | log fold change Tl+ flux [11] | inhibition [12] [%] | score [13] | rescue above control [14] | cytochrome c release ratio [15] | inhibition of aggregation [16] [%] | glutamate uptake change [17] [%] | aggregation suppression score [18] | survival [19]
CN(C)CCC[C@@]1(c2ccc(F)cc2)OCc2cc(C#N)ccc21 | 78.9% (inactive) and 44.8% (inactive) | 63.5% and 102% | 1.05 (inactive) | 287 (inactive) | 0.15 (inactive) and 0.43 (inactive) | -0.0013 (inactive) | 0.042 (inactive) | -0.0846 (inactive) | 0.0547 (inactive) | 0.0841 (inactive) | 0.0144 (inactive) | 0.0208 (inactive) |  |  |  |  |  |  |  | 
Cc1ccc(S(=O)(=O)NC(=O)NN2CCCCCC2)cc1 |  |  | 1.04 (inactive) | 286 (inactive) | 0.415 (inactive) and 0.635 (inactive) and 0.49 (inactive) | 0.00805 (inactive) | -0.0504 (inactive) | -0.0622 (inactive) | -0.00502 (inactive) | -0.0116 (inactive) | 0.0645 (inactive) | -0.0145 (inactive) | -0.98 | 1.2 | 1.05 | 1.07 | 69.7 | 14.9 | 0.918 | 3.17 (inactive)
CC(CN1c2ccccc2Sc2ccccc21)N(C)C (stereo not drawn) |  |  | 0.91 (inactive) | 245 (inactive) | -1.14 (inactive) and -0.84 (inactive) and -0.715 (inactive) | 0.16 (active) | 0.26 (active) | -0.00748 (inactive) | 0.305 (active) | 0.176 (active) | 0.0949 (inactive) | -0.0568 (inactive) | -21.1 | 1.87 | 27.9 | 0.77 | 66.7 | 9.05 | 1.37 | 1.42 (inactive)
Nc1ccc(S(=O)(=O)c2ccc(N)cc2)cc1 |  |  | 0.97 (inactive) | 228 (inactive) | -0.16 (inactive) | -0.00845 (inactive) | 0.0288 (inactive) | -0.00888 (inactive) | -0.0191 (inactive) | 0.0154 (inactive) | -0.0181 (inactive) | -0.0232 (inactive) | 2.36 | 0.97 | 9.67 | 0.87 | 66.2 | -16.9 | 1.25 | 11.6 (inactive)
CC[N+](C)(C)c1cccc(O)c1 |  |  | 1.03 (inactive) | 239 (inactive) | 0.66 (inactive) and 0.015 (inactive) | -0.0227 (inactive) | 0.00778 (inactive) | 0.00231 (inactive) | -0.022 (inactive) | 0.0107 (inactive) | -0.0318 (inactive) | 0.00666 (inactive) | 0.97 | 1.45 | -4.06 | 0.79 | 49.4 | -4.41 | 1.27 | 20.2 (inactive)
Nc1nc(N)c2nc(-c3ccccc3)c(N)nc2n1 |  |  | 1.01 (inactive) | 245 (inactive) | -0.725 (inactive) and 0.27 (inactive) | -0.0403 (inactive) | -0.00497 (inactive) | -0.00764 (inactive) | -0.0258 (inactive) | -0.000652 (inactive) | -0.0731 (inactive) | 0.0101 (inactive) | 13.8 | 1.58 | 4.34 | 0.47 | 52.6 | 10.7 | 1.34 | 18.2 (inactive)
CC(C)[N+](C)(CCOC(=O)C1c2ccccc2Oc2ccccc21)C(C)C |  |  | 1.03 (inactive) | 251 (inactive) | 0.295 (inactive) and 0.02 (inactive) | -0.0699 (inactive) | -0.0221 (inactive) | 0.0289 (inactive) | 0.0122 (inactive) | -0.014 (inactive) | -0.0395 (inactive) | -0.0246 (inactive) | 8.5 | 0.96 | 2.24 | 0.77 | 58.5 | -0.12 | 1.09 | 4.92 (inactive)
O=C(CCCN1CC=C(n2c(=O)[nH]c3ccccc32)CC1)c1ccc(F)cc1 |  |  | 0.99 (inactive) | 249 (inactive) | -0.69 (inactive) | -0.0432 (inactive) | 0.0551 (inactive) | 0.0212 (inactive) | 0.0837 (active) | 0.0699 (inactive) | 0.00129 (inactive) | 0.0371 (inactive) | -1.81 | 1.12 | 6.51 | 1.19 | 63.6 | 4.12 | 1.21 | 4.83 (inactive)

Reference: PubChem BioAssay
